# Experimental data reported in PubChem BioAssay.
# “And” between values parts separate entries of the source, which are not always exact repeats. Equal entries are not always repeated. For some assays here: Measured potencies and affinities stand elsewhere. The source made the active and inactive calls.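 How the source made its calls, unless noted: active means thallium flux through the channel raised or lowered by more than 3 SD from vehicle-only wells, actives on both sides; inactive means the rest.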
# Tests used:
# [1] = polyglutamine-triggered caspase-3 activation inhibitors, cell-based (AID 1583); details: polyglutamine-induced caspase-3 activation, cell assay; stronger effect = higher value;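 tested at 10 µM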
# [2] = suppressors of polyQ aggregation in yeast, 75Q-TubU reporter (AID 1593); details: Yeast 75Q polyglutamine aggregation reporter
# [3] = rescue of polyQ-huntingtin neuronal dysfunction in worms, whole organism, C. elegans mechanosensory neurons, N-terminal huntingtin (AID 1599); details: touch response, stronger effect = higher value
# [4] = inhibitors of mitochondrial cytochrome c release, biochemical, purified mitochondria (AID 1603); details: stronger effect = lower value;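 further: mouse liver mitochondria challenged with calcium chloride; signal normalized to the plate average as 100%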
# [5] = inhibitors of polyQ protein aggregation (AID 1604); details: polyglutamine-induced protein aggregation inhibition assay; stronger effect = higher value; tested at 2.5 µM
# [6] = enhancers of glutamate uptake in motor neurons, MN-1 cell line (AID 1612); details: MN-1 motor neuron cells, stronger effect = higher value;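 further: tested at 1 µM final; 0% = mean of DMSO vehicle wells on each plate; positive means more glutamate uptake than control and negative means less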
# [7] = suppressors of polyglutamine aggregation in yeast, 75Q-TubH (AID 1616); details: S. cerevisiae 75Q-TubH polyglutamine aggregation suppression; stronger effect = higher value
# [8] = Cy5 fluorescence interference with SSB-bound oligo, artefact control for HCV NS3 helicase inhibitor project, biochemical, NIH Clinical Collection, E. coli SSB (AID 743268; call rule not given here)
# [9] = tested on: Hepatitis C virus NS3 helicase; assay: HCV NS3 helicase inhibitors, primary screen, biochemical, fluorescence polarization, NIH Clinical Collection (AID 743270; call rule not given here); details: NS3 helicase binding to Cy5-dT15 DNA, stronger effect = higher value, concentration not given here
# [10] = biological target: Single-stranded DNA-binding protein (Escherichia coli (strain K12)) (UniProt P0AGE0); assay: E. coli SSB displacement from DNA, counter-screen for HCV NS3 helicase inhibitor project, biochemical, fluorescence polarization, NIH Clinical Collection (AID 743271; in the data active means inhibition above about 28%); details: stronger effect = higher value, concentration not given here
# [11] = fluorescence interference in NS3h assay format, artefact control for HCV NS3 helicase inhibitor project, biochemical, NIH Clinical Collection (AID 743272; call rule not given here;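 further: HCV NS3 helicase with a Cy5 labelled single stranded DNA probe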); details: fluorescence interference counterscreen, stronger effect = lower value
# [12] = viability rescue of complex I mutant cybrids, primary screen, cell-based, galactose medium, ATP luminescence (AID 1645843;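 active means z-score of at least 1.8 in each of two replicates, scored against plate mean and spread of sample wells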;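 further: positive z means more ATP and so rescue of galactose-driven cybrid death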); details: complex I mutant cybrid cells, 72 h, stronger effect = higher value
# [13] = tested on: F380Y/beta4; assay: modulators of BK channel variants, profiling panel, selectivity assay, cell-based, U2OS BacMam, thallium flux, beta subunits (AID 1259406); details: at 30 µM;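 further: initial slope of Thallos dye fluorescence rise after thallium is added; log ratio against the mean of 0.3% DMSO vehicle wells on the same plate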
# [14] = biological target: Calcium-activated potassium channel subunit alpha-1 (Homo sapiens) + Leucine-rich repeat-containing protein 26 (Homo sapiens) (UniProt Q12791+Q2I0M4); assay: as above; details: F380Y/Slo1WT/gamma1, at 30 µM
# Calcium-activated potassium channel subunit alpha-1 (Homo sapiens) + Leucine-rich repeat-containing protein 26 (Homo sapiens), sequence (Q2I0M4 whole entry, looked up, one chain of several): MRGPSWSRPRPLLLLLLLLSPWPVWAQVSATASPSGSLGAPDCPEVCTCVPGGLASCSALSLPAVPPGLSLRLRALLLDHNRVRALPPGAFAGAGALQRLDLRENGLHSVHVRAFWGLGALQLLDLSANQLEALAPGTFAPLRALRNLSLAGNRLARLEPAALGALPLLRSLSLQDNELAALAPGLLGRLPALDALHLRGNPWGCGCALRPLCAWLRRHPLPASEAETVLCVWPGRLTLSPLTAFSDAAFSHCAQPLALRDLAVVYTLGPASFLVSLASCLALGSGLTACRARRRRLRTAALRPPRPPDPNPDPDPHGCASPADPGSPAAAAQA
# [15] = tested on: R275C; assay: as above; details: at 30 µM
# [16] = tested on: R275C/beta1; assay: as above; details: at 30 µM
# [17] = tested on: R275C/beta2Delta; assay: as above; details: at 30 µM
# [18] = tested on: R275C/beta4; assay: as above; details: at 30 µM
# [19] = tested on: R275C/Slo1WT/beta2; assay: as above; details: at 30 µM
Structure (SMILES),inhibition [1] [%],score [2],rescue above control [3],cytochrome c release ratio [4],inhibition of aggregation [5] [%],glutamate uptake change [6] [%],aggregation suppression score [7],fluorescence ratio [8],inhibition [9],inhibition [10],fluorescence ratio [11],z-score [12],log fold change Tl+ flux [13],log fold change Tl+ flux [14],log fold change Tl+ flux [15],log fold change Tl+ flux [16],log fold change Tl+ flux [17],log fold change Tl+ flux [18],log fold change Tl+ flux [19]
O=C(O)c1cc(=O)c2c(OCC(O)COc3cccc4oc(C(=O)O)cc(=O)c34)cccc2o1,-4.9,1.69,9.88,0.89,65.5,-4.58,1.35,1.02 (inactive),-2.27% (inactive),3.34% (inactive),1.03 (inactive),0.69 (inactive) and 0.68 (inactive),-0.0657 (inactive),-0.0248 (inactive),-0.0035 (inactive),-0.0241 (inactive),-0.0325 (inactive),-0.125 (inactive),0.015 (inactive)
CC(C)C(=O)Nc1ccc([N+](=O)[O-])c(C(F)(F)F)c1,28.6,0.95,0,0.83,22.5,-7.31,0.664,0.94 (inactive),-1.36% (inactive),2.57% (inactive),0.88 (inactive),-0.565 (inactive) and -0.735 (inactive) and -1.1 (inactive),-0.0805 (inactive),-0.0492 (inactive),-0.0976 (active),-0.0165 (inactive),0.0539 (inactive),-0.0876 (inactive),-0.0286 (inactive)
CC(C[N+](C)(C)C)OC(N)=O (stereo not given),18.5,1.26,20.6,0.92,-22.2,-0.67,1.26,1.06 (inactive),-3.18% (inactive),-1.24% (inactive),1.01 (inactive),-0.115 (inactive) and 0.415 (inactive) and 0.59 (inactive),0.00469 (inactive),0.00848 (inactive),0.0156 (inactive),0.0122 (inactive),0.00284 (inactive),0.043 (inactive),0.0355 (inactive)
CC12CC3CC(C)(C1)CC(N)(C3)C2,12.5,1.59,-2.96,1.07,35,2.56,1.45,1.02 (inactive),-1.36% (inactive),-0.48% (inactive),1.02 (inactive),-0.41 (inactive) and 0.5 (inactive) and -0.635 (inactive),0.00566 (inactive),-0.0203 (inactive),0.00266 (inactive),-0.0595 (inactive),0.0488 (inactive),0.0101 (inactive),-0.103 (inactive)
N[C@@H]1CONC1=O,3.67,1.72,-2.84,0.8,65.4,-3.66,1.32,0.99 (inactive) and 1.05 (inactive),5.94% (inactive) and -1.36% (inactive),2.98% (inactive) and 0.29% (inactive),0.95 (inactive) and 1.03 (inactive),0.55 (inactive) and 0.975 (inactive),0.0351 (inactive),-0.0244 (inactive) and 0.0135 (inactive),-0.00755 (inactive) and 0.0374 (inactive),0.00647 (inactive) and 0.0301 (inactive),0.0216 (inactive) and -0.0265 (inactive),0.00356 (inactive),-0.00809 (inactive)
CCc1cc(C(N)=S)ccn1,13.5,1.02,-3.77,1.06,78.8,15.8,1.09,1.03 (inactive),-4.09% (inactive),-4.29% (inactive),1.01 (inactive),0.725 (inactive),0.0197 (inactive),0.00124 (inactive),0.0202 (inactive),-0.00453 (inactive),-0.00222 (inactive),0.0412 (inactive),0.00968 (inactive)
NNC(=O)c1ccncc1,-15,1.32,-6.58,1.2,30.1,-15.1,1.6,1.01 (inactive),-2.27% (inactive),3.34% (inactive),0.93 (inactive),0.55 (inactive) and 0.315 (inactive),0.0513 (inactive),0.0222 (inactive),0.00765 (inactive),-0.00353 (inactive),0.0339 (inactive),0.0039 (inactive),-0.0323 (inactive)
CN=C(NC#N)NCCSCc1nc[nH]c1C,15.1,1.08,-9.17,1.04,58.9,-5.55,1.05,0.98 (inactive),-3.18% (inactive),-2% (inactive),0.94 (inactive),,0.031 (inactive),0.0464 (inactive),0.00692 (inactive),-0.0361 (inactive),0.00462 (inactive),0.0223 (inactive),0.0339 (inactive)
NCCc1ccc(O)c(O)c1,12.5,1.44,0.54,0.92,81.4,17.9,1.6,0.93 (inactive),-5.91% (inactive),-2% (inactive),0.96 (inactive),-1.03 (inactive) and -1.31 (inactive),0.00195 (inactive),-0.0022 (inactive),0.00996 (inactive),-0.0871 (inactive),0.0238 (inactive),0.0461 (inactive),0.00323 (inactive)
